Assay outcomes deposited in PubChem by several laboratories.
Most compounds without a hit are left out; they make up all but 0.99% or so of the library.
LANA-H2B inh – blocks KSHV LANA binding to histone H2A/H2B | Q9QR71 | cell-free LANA-H2A/H2B peptide, fluorescence polarization | inhibition, % (concentration not given with the values) | 320,000 tested, 0.6% active | AID 2629; in the data active = inhibition mostly above about 10%, no sharp cut-off; inactive = mostly below about 6.7%
Keap1-Nrf2 PPI – inhibitors of human Keap1-Nrf2 protein-protein interaction; Keap1 Kelch-Nrf2 peptide fluorescence polarization, 1536-well; inhibition, % at 9.4 µM; Q14145; 340,000 tested, 0.15% active; in the data active = inhibition above about 12%;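 note: human Keap1 Kelch domain with fluorescein labeled Nrf2 9mer peptide probe; 0% = neutral control wells and 100% = peptide positive control; higher means more block of Keap1 binding to Nrf2 peptide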
cardiac RTF act – cardiac RTF calcium sensitization; P19429+P45379; 340,000 tested, 0.24% active; IANBD-labeled TnC RTF fluorescence at EC20 calcium; 0% EC20 calcium, 100% full calcium; activation, % at 7.2 µM;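 active = activation above the mean over all tested compounds plus 3 SD, cut at about 30% in these data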;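 note: rise in fluorescence read as greater calcium sensitivity of cardiac thin filaments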
Cardiac RTF inh – cardiac RTF calcium desensitization | inhibition, % at 7.15 µM | IANBD-labeled cardiac RTF, Ca2+ fluorescence | 340,000 tested, 0.12% active | AID 493244 | P19429+P45379;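 active = inhibition above the mean inhibition of all tested compounds plus 3 SD, cut at about 17% in these data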;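 note: assay run at fixed EC70 calcium of 1.6 mM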
C-LANA FP – blocks KSHV LANA C-terminal domain binding to DNA; 340,000 tested, 0.078% active; inhibition, % at 9 µM; AID 504423; MBP-C-LANA/FAM-LBS DNA binding, fluorescence polarization;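 active = highest replicate inhibition at or above 60% at 9 µM, even if other replicates fall short; inactive = all replicates below 60% inhibition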;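 note: 0% = neutral control wells and 100% = 4 µM acridine orange control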
Active calls of the source: *; nt = no result given; + = active, no number.

SMILES | LANA-H2B inh | Keap1-Nrf2 PPI | cardiac RTF act | Cardiac RTF inh | C-LANA FP
Cc1cccc(C)c1OCc1cc(C(=O)NC2CCC(O)CC2)no1 (stereo unspecified) | 21* | 4 | -4 | -17 | -1
Cc1cccc(C)c1OCc1cc(C(=O)NC2CCC2)no1 | 0 | -12 | -1 | -1 | -4
O=C(NCC(=O)N(c1ccccc1)C(C(=O)NC1CCCC1)c1cccnc1)c1ccco1 (stereo unspecified) | 0 | 3 | -4 | -8 | 0
O=C(Nc1nc2c(s1)CN(Cc1ccccc1)CC2)C1CCC1 | -1 | -6 | 1 | 8 | -1
O=C(NCCNc1ccc(Cl)cc1[N+](=O)[O-])c1cccnc1 | 12* | -1 | 1 | 8 | 0
COc1ccc(C=O)c(OC)c1 | 12* | -3 | -8 | 5 | 1
CCOC(=O)C1C(=O)C(=O)N(C2CCCCC2)C1C(=O)OCC (stereo unspecified) | nt | -5 | 2 | -2 | 2
Cc1ccc(OCC(=O)N(C)Cc2ccccc2)c([N+](=O)[O-])n1 | 17* | 5 | -1 | -3 | 4
CN(Cc1ccccc1)c1nc2c(c(=O)[nH]c(=O)n2C)n1Cc1ccccc1 | -1 | -3 | 1 | -2 | 0
Cc1ccc2c(c1)c(/C=C/c1cc[n+](C)cc1)c(C)n2C | 0 | -239 | 241* | -286 | -68
CN(C)S(=O)(=O)c1cc(NC(=O)CNCc2ccc(F)cc2)ccc1Cl | 1 | -2 | -11 | -4 | 1
Cc1ccc(C)c(S(=O)(=O)N2CCN(C(=O)[C@@H](NC(=O)c3ccc(F)cc3)C(C)C)CC2)c1 | -1 | -3 | 3 | -8 | -1
COc1cc(O)ccc1C=O | -5 | 3 | 4 | -3 | 0
CC(=O)Nc1cccc(C)c1 | -2 | 5 | 0 | 1 | -1
N/C(=N/OS(=O)(=O)c1ccc([N+](=O)[O-])cc1)c1ccncc1 | 37* | -2 | 4 | -2 | 1
Cc1cccc(Nc2nc(N)c([N+](=O)[O-])c(NCc3ccccc3)n2)c1 | -1 | + | nt | nt | nt
COC(=O)[C@]1(C)N[C@H](CN(C)C(=O)Nc2ccc(C)cc2)[C@@H]2C(=O)N(Cc3ccccc3)C(=O)[C@@H]21 | -1 | 0 | -7 | 0 | 0
CC(=O)Nc1ccc(N(C(=O)c2ccco2)C(C(=O)NC2CCCCC2)c2ccccc2)cc1 (stereo unspecified) | 10.0* | -4 | -3 | -10 | -1
O=C(O)c1ccccc1-c1ccccc1C(=O)NCc1cccc(C(F)(F)F)c1 | 18* | 4 | -10 | -5 | 0
O=C(NC1CCCC1)c1cccc(NC(=O)c2ccco2)c1 | 1 | -1 | 4 | -8 | 1
CC(O)(CS(=O)(=O)Cc1cccc(C(F)(F)F)c1)C(=O)Nc1cccc(C(F)(F)F)c1 (stereo unspecified) | -2 | 6 | -3 | -3 | 0
COC(=O)[C@]1(C)N[C@H](CN(C)C(=O)Nc2ccc(Cl)cc2)[C@@H]2C(=O)N(Cc3ccccc3)C(=O)[C@@H]21 | + | -1 | -9 | 3 | 2
Cc1cccc(Cn2c(N(C)CCO)nc3c2c(=O)[nH]c(=O)n3C)c1 | 14* | -2 | 0 | -2 | 1
Cc1ccc2[nH]c(C)c(/C=C/c3cc[n+](C)cc3)c2c1 | -166 | -188 | 154* | -159 | -53
CCOc1ccc(NS(=O)(=O)c2cc(NC(=O)c3ccc(C)cc3)ccc2Cl)cc1 | 2 | 4 | 1 | 16 | 2
SMILES | LANA-H2B inh | Keap1-Nrf2 PPI | cardiac RTF act | Cardiac RTF inh | C-LANA FP
CCOc1ccc(N(CC(=O)NC2CCCCC2)C(=O)CNC(=O)c2ccco2)cc1 | 26* | -1 | -1 | 4 | 1
N/C(=N\OS(=O)(=O)c1ccccc1)c1ccncc1 | 6 | -6 | 10 | 9 | -2
CC[C@@]1(C(=O)OC)N[C@H](CN(C)C(=O)Nc2ccc(OC)cc2)[C@@H]2C(=O)N(Cc3ccccc3)C(=O)[C@@H]21 | + | 1 | -3 | -1 | -2
COc1cc(OC)cc(C(=O)Nc2ccc(S(=O)(=O)N3CCOCC3)cc2)c1 | -3 | 0 | 5 | -4 | 1
CC(=O)Nc1cccc(N)c1 | 28* | 6 | -8 | 3 | -2
COc1ccccc1N1CCN(S(=O)(=O)c2c[nH]c(=O)[nH]c2=O)CC1 | -3 | -6 | -5 | 0 | 0
O=C(NCC(=O)N(c1cccnc1)C(C(=O)NC1CCCCC1)c1cccnc1)c1ccco1 (stereo unspecified) | 14* | 2 | 4 | -12 | 1
